This is part of a sample that, as a whole, favours compounds with a hit. Of some 83,000 tested, about 20% had one in any assay.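 Single-concentration screen, 48 h exposure, 96-well plates. Endpoint: percent growth. Below 10 = active.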 Unmarked numbers belong to inactive results. Calls of active or inactive are those of the source.

Some test systems named below: T-47D breast; BT-549 breast; MDA-MB-435 melanoma; SW-620 colon; MCF7 breast; HCT-116 colon; HCC-2998 colon; KM12 colon.
Holding throughout (assay): NCI-60 one-dose screen, 48 h (100 = growth as untreated, 0 = no growth, -100 = all killed)
What all share (details): 10 µM unless noted

Turning to `CC(=O)Oc1ccccc1C(=O)N(Cc1ccc2c(Cl)cc(Cl)c(O)c2n1)c1ccccc1`, the growth in the assay with T-47D breast was 40.7%; with BT-549 breast, 77.3%; with MDA-MB-435 melanoma, 54.3%; in the assay on SW-620 colon, 29.1%; in the assay with MCF7 breast it was 34.7%; in the assay with HCT-116 colon, 30.9%. The growth was 60.1% in the assay on HCC-2998 colon and 39.6% with KM12 colon.
Regarding `COc1cc(CNC(=O)CCCC/C=C/C(C)C)ccc1OCc1cn(-c2cccc([N+](=O)[O-])c2)nn1`, the growth in the assay with T-47D breast is 72.3%; in the assay on BT-549 breast, 96.3%; in the assay on MDA-MB-435 melanoma, 101%; in the assay with SW-620 colon it was 97.4%; in the assay with MCF7 breast, 74.1%; in the assay on HCT-116 colon, 42%. For the same compound, the figures for the growth in the assay with HCC-2998 colon and in the assay on KM12 colon were 101% and 91.2%, respectively.
Take `CN1CC(c2ccccc2)C(C(=O)c2ccc(Br)cc2)C12C(=O)Nc1ccccc12` (configuration not stated): the growth was 81.5% with T-47D breast; 111% in the assay with BT-549 breast; 106% in the assay with MDA-MB-435 melanoma; 95.4% with SW-620 colon; 98.5% with MCF7 breast; 86.3% in the assay with HCT-116 colon. Besides, the growth in the assay on HCC-2998 colon is 99.7%; in the assay with KM12 colon, 101%.
In the case of `C=CCn1c(SCC(=O)Nc2ccc(C(=O)/C=C/c3ccc(Cl)cc3)cc2)nnc1-c1ccccc1`, the growth with T-47D breast is 73%; with BT-549 breast, 71.3%; with MDA-MB-435 melanoma, 77.5%; with SW-620 colon, 98.4%; in the assay on MCF7 breast, 24.4%; in the assay with HCT-116 colon, -78.6% (active). In addition, the growth in the assay on HCC-2998 colon is 96.4%; in the assay on KM12 colon it was 85.2%.
As to `COC(=O)c1cc(-c2cc(OC)c(OC)c(OC)c2)[nH]c1N/N=C/c1c(Cl)cccc1Cl`, the growth in the assay on T-47D breast was 9.55% (active); in the assay on BT-549 breast, 128%; with MDA-MB-435 melanoma, -2.15% (active); in the assay with SW-620 colon, 44.9%; with MCF7 breast, 7.14% (active); in the assay with HCT-116 colon, 5.15% (active). Besides, the results for the growth in the assay with HCC-2998 colon and with KM12 colon were -62% (active) and 15%, respectively.
Regarding `COC(=O)[C@H](C)NC(=O)c1ccc(NC(=O)c2[nH]c(C)c(Cl)c2Cl)c(OCCN)c1`, the growth in the assay on T-47D breast is 99.6%; in the assay on BT-549 breast it was 97%; in the assay on MDA-MB-435 melanoma it was 104%; in the assay with SW-620 colon, 102%; with MCF7 breast, 81.5%; in the assay with HCT-116 colon, 106%. Further, the results for the growth with HCC-2998 colon and with KM12 colon were 95.4% and 92.5%, respectively.
With `O=C1CCC(C(=O)N/N=C/c2ccc([N+](=O)[O-])cc2)N1` (configuration not stated), the growth was 99.2% in the assay on T-47D breast; 106% in the assay on BT-549 breast; 102% in the assay on MDA-MB-435 melanoma; 105% in the assay on SW-620 colon; 94.8% in the assay on MCF7 breast; 105% in the assay with HCT-116 colon. The growth in the assay with HCC-2998 colon is 95.3%; with KM12 colon, 105%.
In the case of `COCCn1cc(-c2nc(-c3cc4cccnc4n3C)cs2)c2cc(OC)ccc21`, the growth is -15.9% (active) in the assay with T-47D breast; 27% in the assay with BT-549 breast; 89.6% with MDA-MB-435 melanoma; 77.1% in the assay on SW-620 colon; 2.86% (active) in the assay on MCF7 breast; 46.1% with HCT-116 colon. Further, the growth in the assay with HCC-2998 colon is 39.6%; with KM12 colon, 6.09% (active).
Consider `CN1CCN(Cc2ccc(NC(=O)c3cncc(C#Cc4c(N)ncc5ccccc45)c3)cc2C(F)(F)F)CC1`, for which the growth in the assay on T-47D breast was -64.5% (active); in the assay with BT-549 breast it was 14.6%; with MDA-MB-435 melanoma, -90.3% (active); with SW-620 colon, -71.3% (active); in the assay on MCF7 breast, -70.8% (active); with HCT-116 colon, -96.5% (active). The growth with HCC-2998 colon is -60.7% (active); with KM12 colon, -65.2% (active).
Turning to `COC12C=C/C(=C(/C(=O)OCc3ccccn3)C(=O)CCCCCCCCC3(OC)C=C/C(=C(/C(=O)OCc4ccccn4)C(=O)CCCCCCCC1)O3)O2`, the growth was 18.5% with T-47D breast; -26.9% (active) in the assay with BT-549 breast; -23.6% (active) with MDA-MB-435 melanoma; 8.34% (active) in the assay with SW-620 colon; -0.915% (active) in the assay with MCF7 breast; -59.7% (active) in the assay with HCT-116 colon. In addition, the growth is -82.6% (active) in the assay with HCC-2998 colon and -76.2% (active) in the assay on KM12 colon.
On to `CCCCCCCCCCCCCC[n+]1ccc2c(C)c3c(c(C)c2c1)c1cc(O)ccc1n3CC`, for which the growth was -25.5% (active) in the assay with T-47D breast; -74.3% (active) in the assay with BT-549 breast; -92.6% (active) in the assay with MDA-MB-435 melanoma; -72.2% (active) in the assay on SW-620 colon; -70.3% (active) in the assay with MCF7 breast; -79.4% (active) with HCT-116 colon. Moreover, the growth was -64.6% (active) in the assay with HCC-2998 colon and -67.3% (active) with KM12 colon.
Consider `Cc1c(C(=O)C(SC(=S)N2CCOCC2)SC(=S)N2CCOCC2)nnn1-c1ccc([N+](=O)[O-])cc1`, for which the growth with T-47D breast is 92.3%; in the assay with BT-549 breast, 92.5%; in the assay with MDA-MB-435 melanoma, 105%; in the assay on SW-620 colon, 100%; with MCF7 breast, 79.5%; with HCT-116 colon it was 96.5%. For the same compound, the growth in the assay on HCC-2998 colon is 104%; in the assay with KM12 colon it was 111%.
As to `C/C(=C(\c1ccc(OCCCN(C)C)cc1)c1ccc(OC(=O)Cc2ccccc2)cc1)c1ccc(Cl)cc1`, the growth was 51.2% in the assay on T-47D breast; 83.9% with BT-549 breast; 57.7% in the assay with MDA-MB-435 melanoma; 84.6% in the assay on SW-620 colon; 23.5% with MCF7 breast; 58.3% in the assay with HCT-116 colon. Also, the growth is 73.6% in the assay with HCC-2998 colon and 67.4% with KM12 colon.
Take `CCOC(=O)C1=CCC(n2cc(F)c(=O)[nH]c2=O)O1` (configuration not stated): the growth in the assay on T-47D breast was 98.5%; with BT-549 breast, 107%; with MDA-MB-435 melanoma it was 110%; in the assay on SW-620 colon, 89.9%; in the assay on MCF7 breast, 93.1%; in the assay with HCT-116 colon, 96.7%. Besides, the growth is 103% in the assay on HCC-2998 colon and 88.3% with KM12 colon.

The record behind these values is PubChem BioAssay (NCI).
